Shown is part of a subset that was picked to be rich in hits.
12-LOX inh: inhibitors of human 12S-lipoxygenase ALOX12. Potency, µM (top dose mostly 108 µM), inactives show at the highest dose activity change, negative = inhibition, usual class: inhibitors. actives 1.1% (n = 580,000). purified 12hLO, xylenol orange hydroperoxide absorbance. P18054. AID 1671190; further: potency means the concentration at half of the fitted maximal effect
Target sequence (P18054 whole entry, looked up): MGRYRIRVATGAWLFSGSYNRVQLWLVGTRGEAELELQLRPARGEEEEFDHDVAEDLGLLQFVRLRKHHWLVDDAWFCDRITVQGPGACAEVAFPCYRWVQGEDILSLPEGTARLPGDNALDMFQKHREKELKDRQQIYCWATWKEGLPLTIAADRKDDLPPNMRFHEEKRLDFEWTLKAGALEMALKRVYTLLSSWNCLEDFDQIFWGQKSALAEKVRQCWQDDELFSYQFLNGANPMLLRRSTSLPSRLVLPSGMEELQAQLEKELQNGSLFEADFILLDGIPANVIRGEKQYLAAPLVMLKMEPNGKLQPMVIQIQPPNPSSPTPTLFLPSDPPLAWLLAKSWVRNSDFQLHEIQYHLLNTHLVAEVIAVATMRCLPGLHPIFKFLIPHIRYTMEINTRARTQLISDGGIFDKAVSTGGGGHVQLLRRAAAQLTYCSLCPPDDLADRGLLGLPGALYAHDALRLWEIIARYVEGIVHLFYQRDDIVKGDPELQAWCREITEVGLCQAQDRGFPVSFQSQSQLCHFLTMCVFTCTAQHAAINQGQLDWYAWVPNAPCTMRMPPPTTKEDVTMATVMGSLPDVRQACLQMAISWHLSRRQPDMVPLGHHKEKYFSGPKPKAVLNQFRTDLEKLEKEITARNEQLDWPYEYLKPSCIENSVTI
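Purified human 12hLO (150 nM final) in 25 mM Hepes, 0.01% Triton X-100, pH 7.0 was preincubated 15 min at room temperature with compound. Then 40 uM arachidonic acid was added, 30 min. Hydroperoxide was read by Fe-XO absorbance ratio 573/405 nm.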
HT1080 IDH1KD tx: kills HT-1080 cells with IDH1 knockdown | Potency, µM (series often up to 46.1 µM), for inactives: top-dose activity, negative = toxicity, most hits filed as cytotoxic | HT-1080 IDH1 knockdown viability, ATP luminescence, 48 h | actives 2% (n = 360,000);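 further: potency means the concentration at half of the fitted maximal effect; 0% = DMSO wells and -100% = cell-free medium wells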
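CellTiter-Glo luminescence after 48 h compound exposure at 37 degrees C of IDH1-knockdown HT-1080 cells in 5% FBS RPMI. %Activity scaled between DMSO wells and cell-free media wells, with curves fitted and assigned curve classes.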
IL-1B inflam inh: inhibitors of inflammasome signaling (IL-1 beta secretion) | THP-1 LPS/ATP IL-1B secretion, AlphaLISA, 16 h; active compounds read low | activity change, % at 57.5 µM | actives 4.7% (n = 360,000) | AID 743279; in the data active means activity change below about -50%; inconclusive means mostly about -30% to -49%
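THP-1 cells pretreated 1 hr with compounds (up to 57.5 uM final), then stimulated with LPS (250 ng/mL final) plus ATP (1.25 mM final); secreted IL-1B measured by AlphaLISA after 16 hr, decreased signal indicating inhibition.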
HT1080NT lethal: kills 2HG-producing HT-1080-NT fibrosarcoma cells; Potency, µM (highest dose often 46.1 µM), for inactives: at the top dose activity, negative = less viability, hits mostly cytotoxic; actives 1.6% (n = 360,000); AID 686970; HT-1080-NT fibrosarcoma viability, CellTiter-Glo ATP luminescence, 48 h;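 further: NT is the 2HG producing partner of a matched IDH1 knockdown line; potency means the concentration at half of the fitted maximal effect; 0% = DMSO-treated cells and -100% = media-only wells without cells; nearly all actives have a fitted effect of over 55% in size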
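Toxicity toward the 2HG-producing NT line was scored as %Activity, normalised to DMSO and no-cell wells, from CellTiter-Glo luminescence after 48 hours' treatment.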
TDP1 cell noCPT: qHTS for Inhibitors of human tyrosyl-DNA phosphodiesterase 1 (TDP1): qHTS in cells in absence of CPT | DT40 Tdp1-/- hTDP1 cells, no CPT, ATP luminescence, 48 h | Potency, µM (top dose mostly 46.2 µM), inactives show at the top dose activity change, negative = growth inhibition, usual class: inhibitors | actives 15% (n = 420,000); further: potency means the concentration at half of the fitted maximal effect; nearly all actives have a fitted effect of over 55% in size
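Compound effects on proliferation are scored in DT40 Tdp1-/-;hTDP1 cells in the absence of CPT. ATP levels (CellTiter-Glo luminescence) are recorded after a ≥48 hr, 37 °C incubation.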
DT40 TDP1 CPT: DT40-hTDP1 cell growth loss with CPT | AID 686979 | Potency, µM (doses to about 46.2 µM), for inactives: at the top dose activity change, negative = growth inhibition, hits mostly inhibitors | actives 12% (n = 420,000) | chicken DT40 Tdp1-/-;hTDP1 cells + 20 nM CPT, ATP luminescence, 48 h; further: potency means the concentration at half of the fitted maximal effect; nearly all actives have a fitted effect of over 55% in size
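Cell growth measured by CellTiter-Glo luminescence after a minimum 48 h, 37 C compound exposure with 20 nM CPT in Tdp1-knockout DT40 cells stably expressing hTDP1, seeded 400/well; qHTS titration format.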
The depositor's hits bear a star; i = inactive; ? = inconclusive; . = not tested or not shown; ! = not active in a repeat; [ ] = another dose, or the depositor's remark. Unless noted, the call rests on the fitted dose curve; in most records, active means well fitted curve in the direction sought with a large enough effect; inconclusive means small, poorly fitted or top-dose-only effect, or another doubt; inactive means no such curve, though single readings can be large; an effect the other way counts as inactive or inconclusive. Unless noted, on the % scale 0 is the no-effect control and ±100 the full control effect.

SMILES	12-LOX inh	HT1080 IDH1KD tx	IL-1B inflam inh	HT1080NT lethal	TDP1 cell noCPT	DT40 TDP1 CPT
CC(C)c1noc(-c2cn(C3CCCN(C(=O)c4ccc(Cl)cc4)C3)nn2)n1 (stereo not given)	1%	.	.	.	.	.
Cc1ccc(S(=O)(=O)N2CCCCC2C(=O)Nc2nncs2)cc1 (stereo not given)	0%	-2%	0	0%	-3%	8%
CCn1nc2cc(C(=O)NCc3cc(C(F)(F)F)cc(C(F)(F)F)c3)ccc2c1OC	-3%	?	-57*	?	-4%	-19%
CSCCC(NC(=O)c1ccco1)C(=O)Nc1ccc(C)cn1 (stereo not given)	-15%	-2%	6	1%	2%	3%
CSc1nnc(NC(=O)c2nc(S(=O)(=O)Cc3cccc(C)c3)ncc2Cl)s1	-4%	21µM*	-102*	?	8.2µM*	8.2µM*
CC1Cc2cc(-c3csc(NC(=O)Cc4cccs4)n3)ccc2N1S(C)(=O)=O (stereo not given)	-9%	?	-22	-11%	23µM*	?
CSc1ccc(C(=O)C2CCCN(Cc3ccc(N4CCNC4=O)cc3)C2)cc1 (stereo not given)	2%	-29%	-97*	-3%	?	6%
COc1ccc(OC)c2c1cc(C(=O)NCCCc1nnc3ccccn13)n2C	18%	.	.	.	.	.
CN(C)S(=O)(=O)c1cc(NC(=O)CSc2ncc(C(F)(F)F)cc2Cl)ccc1Cl	10%	?	-82*	?	16µM*	15µM*
CCOC(=O)c1cc(-c2ccc(F)cc2)n(CC(=O)NC2CCCCCC2)c1C	-19%	.	.	.	15µM*	16µM*
COCCNC(=O)C1(C)CCCN(C(=O)c2cccc(C(F)(F)F)c2)C1 (stereo not given)	-9%	1%	21	12%	-17%	-18%
COCCn1nnnc1C(C(C)C)N1CCC(Cc2ccccc2)CC1 (stereo not given)	?	-17%	-21	-15%	?	?
CC(=O)Nc1ccc2nc(NC(=O)c3ccco3)sc2c1	9%	-2%	-3	-12%	?	?
O=C(NNc1cc(C(F)(F)F)nc2ccccc12)Nc1cccc(Cl)c1	?	21µM*	-89*	?	16µM*	?
OC(CN1CC=C(/C=C/c2ccc(Br)cc2)CC1)c1ccccc1 (stereo not given)	?	?	-73*	?	?	?
COc1ccc(-c2[nH]c(-c3ccccc3)nc2SCC(=O)Nc2ccc3c(c2)OCCO3)cc1	-19%	.	.	.	16µM*	13µM*
CCC(C)NC(=O)c1cnn(-c2cccc(F)c2)c1-n1cccc1 (stereo not given)	?	.	.	.	16µM*	21µM*
CC1(C(=O)NS(=O)(=O)C2CC2)CCCN(C(=O)COCc2ccccc2)C1 (stereo not given)	1%	?	-15	-2%	2.3µM*	6.5µM*
CC(N1CCOC1=O)S(=O)(=O)c1ccccc1 (stereo not given)	35µM*	1%	1	4%	-6%	1%
Cc1onc(-c2ccccc2Cl)c1C(=O)Oc1ccc(Cl)cc1Cl	-28%	.	.	.	21µM*	16µM*
COC(=O)c1cc(OC(=O)C(c2ccccc2)c2ccccc2)cc(C(=O)OC)c1	-1%	.	.	.	.	.
COc1ccc(C=C2CS(=O)(=O)CC(=Cc3ccc(OC)cc3)C2=O)cc1	?	3.7µM*	-107*	?	1.3µM*	1.8µM*
O=C(CN1C(=O)COc2ccc(C(=O)COc3cccc(F)c3)cc21)NCc1ccco1	16%	.	.	.	.	.
COc1cc(/C=N/NC(=O)c2ccoc2C)cc(OC)c1OC	-6%	8%	-3	16%	13µM*	?
Cc1ccccc1Cn1c(=O)n(CCCCC(=O)NCCc2ccccc2)c(=O)c2ccccc21	-1%	.	.	.	?	-21%
SMILES	12-LOX inh	HT1080 IDH1KD tx	IL-1B inflam inh	HT1080NT lethal	TDP1 cell noCPT	DT40 TDP1 CPT
CCN(CC)C(=O)CSc1nc2ccccc2c(=O)n1-c1cccc(OC)c1	0%	1%	?	-15%	15µM*	?
COc1ccc(C2CCCN2C(=S)Nc2cccc(Cl)c2)cc1OC (stereo not given)	-7%	-3%	-87*	0%	?	-15%
CNC(=O)NC(=O)CN(CCC(C)C)C1CC1	-15%	.	.	.	.	.
CCC(C(=O)NC1CCCCC1)n1nc(C)c2sc3ccccc3c2c1=O (stereo not given)	23%	.	.	.	9.2µM*	10µM*
NC(=O)C1CCCN(C(=O)c2ccc(NC(=O)c3cccs3)cc2)C1 (stereo not given)	79%	-3%	-15	-9%	-2%	-14%
CCCCCNC(=O)Cc1csc2nc(C)c(-c3cc(C)n(-c4ccc(F)cc4)n3)c(=O)n12	4%	.	.	.	.	.
CCCN1CNc2c(c(=O)[nH]c(=S)n2CCc2ccccn2)C1	.	1%	.	20%	-26%	-16%
CCOc1ccc(OCC)c(S(=O)(=O)NC2CC(C)(C)NC(C)(C)C2)c1	2%	-6%	-59*	-2%	-19%	-12%
Cc1noc(C)c1COc1ccccc1C(=O)NCCc1ccc(Cl)cc1	?	5%	-69*	10%	?	?
O=C(NCc1cccnc1)C1CC(c2ccc(Cl)c(Cl)c2)=NO1 (stereo not given)	15%	-30%	34	-24%	21µM*	?
CCC(=O)c1ccc(N2CCN(C(=O)COc3ccc(F)cc3)CC2)c(F)c1	i	-7%	-8	-2%	23µM*	21µM*
Cc1cc(S(=O)(=O)N2CCC(Oc3ncccc3C(=O)N3CCOCC3)C2)ccc1F (stereo not given)	40%	.	.	.	.	.
C/C(=N\Nc1nc2ccccc2s1)c1ccc2c(c1)OCO2	0%	-30%	12	-29%	-94%	?
Cc1cc(C)nc(N/N=C2/CCCC/C2=C\c2ccccc2)n1	i	?	?	?	1.2µM*	2.1µM*
Cc1cc(C)c2c(n1)sc1c(=O)n(CC(=O)c3ccccc3)cnc12	164%	-11%	-25	-19%	-24%	?
CCCn1nc(NC(=O)c2cccs2)c2cc3ccccc3nc21	?	3%	-2	-1%	?	?
CC(C)c1ccc(-c2nn(-c3ccccc3)cc2C(=O)NCC2CCCO2)cc1 (stereo not given)	10%	-30%	-80*	?	?	-104%
COCCn1c(CN2CCC(C(N)=O)CC2)nc2c1c(=O)n(C)c(=O)n2C	33%	.	.	.	.	.
Cc1ccc(-c2cc(C(=O)Nc3ccccn3)c3ccccc3n2)o1	6.3µM*	-4%	-24	3%	23µM*	?

From PubChem BioAssay
